Only some compounds are listed: those with a hit (about 4% of all), similar ones and a draw of the others.
HIF-2a block: HIF-2a reporter inhibitors, primary screen, luminescence, 786-0 RCC cells; 786-0 RCC cells HIF-2a reporter, luciferase luminescence, overnight; inhibition, % at 18.8 µM; hit rate 0.72% among 360,000;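 active means inhibition of the luminescence signal of 40% or more relative to plate controls, in a single-dose primary screen at 18.75 µM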
Peg3 prom inh: Peg3 promoter-driven luciferase inhibitors, primary screen, cell-based, HeLa, luciferase luminescence; inhibition, % at 20 µM; hit rate 1.7% among 360,000; HeLa PEG-Prom luciferase reporter, overnight;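 active means inhibition of at least 50% at 20 µM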
TWEAK-Fn14 inh: inhibitors of TWEAK-Fn14 signaling, primary screen, luciferase reporter cells, uHTS | hit rate 2% among 360,000 | inhibition, % at 10 µM | AID 1159606, 2016 | TWEAK-stimulated Fn14 reporter cells, luciferase luminescence, 8 h; in the data active means inhibition above about 50%
KKLEB tox: cytotoxicity in KKLEB CF airway cells, primary screen, cytotoxicity control for CF NF-kB inhibitor project, cell-based, uHTS, fluorescence assay plates | KKLEB CF airway cells viability, ATPlite luminescence, overnight; hits give low values; cells stimulated with P. aeruginosa culture filtrate | activity change (cytotoxicity), % at 5 µM | hit rate 0.36% among 360,000 | AID 602141, 2011;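 active means corrected activity change at or below -50% at 5 µM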
TROY signal inh: inhibitors of TROY-driven NF-kB signaling, primary screen, Q293 LMP1-TROYcd cells, NF-kB luciferase, uHTS. Q293 LMP1-TROYcd NF-kB luciferase reporter, 4 h. hit rate 0.98% among 360,000. AID 1347056, 2019. inhibition, % at 10 µM;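 active means compounds whose plate-normalised and pattern-corrected inhibition of the luciferase reporter signal at the single screening dose is 50% or more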
CF NFkB inh: inhibitors of PAF-induced NF-kB signaling, primary screen, cell-based, GFP fluorescence, uHTS; hit rate 0.86% among 360,000; KKLEB NF-kB-GFP reporter, GFP fluorescence overnight; inhibition, % at 5 µM;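 active means at least 50% inhibition at 5 µM, scaled per plate between neutral and stimulator controls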;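 further: PAF is a Pseudomonas aeruginosa culture filtrate used as stimulus; plate controls were PAF-stimulated DMSO wells for no effect and unstimulated DMSO wells for full effect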
Active calls of the source: *; . = not tested or not shown.

SMILES	HIF-2a block	Peg3 prom inh	TWEAK-Fn14 inh	KKLEB tox	TROY signal inh	CF NFkB inh
CCN1C(=O)[C@H]2[C@@H](c3ccc(C)cc3)N3C(=O)N(c4cccc(F)c4)C(=O)[C@@]3(CC)[C@H]2C1=O	0.2	4.9	1.6	-12.5	13.8	19.3
Oc1[nH]c2ccccc2c1C=Nc1ccc2c(c1)OCCO2	-247.9	-126.0	42.7	0.1	81.1*	-17.9
CC(C)CCNCC(O)CON=C1c2ccccc2-c2ccccc21 (centres undefined)	8.5	107.2*	-39.0	-17.8	-47.3	9.5
CC(=O)OCC(=O)C1(O)CCC2C3CCC4=CC(=O)C=CC4(C)C3C(=O)CC21C (centres undefined)	3.5	0.8	-16.2	4.2	-9.9	13.8
CCOC(=O)c1c(C)n(C)c2ccc(OCC(O)CNCCc3ccccc3)cc12 (centres undefined)	-0.5	37.8	-9.3	-21.9	2.6	30.6
O=S(=O)(Nc1c(S(=O)(=O)c2ccccc2)c2nc3ccccc3nc2n1C1CCCCC1)c1ccccc1	-2.9	21.6	98.0*	0.8	64.3*	25.6
N#Cc1cnn(CC2CCCCC2)c1N	16.7	6.3	60.6*	6.9	.	5.5
Cc1ccc(Cc2cnc(N3C(=N)SC(C)C3=O)s2)cc1 (centres undefined)	-22.5	27.1	-32.5	10.5	49.5	-15.0
O=C1Nc2ccccc2Nc2ccc([N+](=O)[O-])cc21	8.8	0.8	13.1	1.7	-16.9	-15.1
COC(=O)[C@@]12C[C@@H](CC(=O)N3CCC(c4ccccc4)CC3)C(=O)N(Cc3cccc4ccccc34)C1=CCC(C)(C)C2	-0.5	.	.	.	.	.
O=C(Cn1cnc2c(nnn2Cc2ccc(F)cc2)c1=O)NC1CCCC1	5.3	4.4	6.5	4.1	9.1	1.1
CC(=O)C1=C(O)CC(c2ccccc2)CC1=NCCc1ccccc1 (centres undefined)	14.4	18.8	-10.4	2.3	13.0	8.8
C=CS(=O)(=O)c1c2cc(OC)ccc2nc2ccc(OC)cc12	-381.4	98.0*	-51.1	-7.0	-43.5	-21.9
CC(C)CC1NC(=O)c2cccnc2-n2c1nc1cc(F)c(F)cc1c2=O (centres undefined)	9.0	0.7	-28.5	-8.0	-5.5	-0.8
N#Cc1c(NCCCO)nc(-c2ccccc2)c2c1CCCC2	10.9	17.0	-27.8	-11.2	-9.2	19.4
Cn1c(=O)c(=O)n(C)c2cc(S(=O)(=O)Nc3ccc4c(c3)OCCO4)ccc21	12.3	6.0	-2.1	3.4	-0.1	-3.9
O=C(Nc1cccnc1)c1cc(-c2ccc3c(c2)OCO3)on1	-171.2	3.3	76.8*	-25.5	36.5	-1.9
c1coc(CN(Cc2cccs2)Cc2nnnn2C2CCCCC2)c1	-9.0	-20.8	51.1*	3.8	10.4	-4.7
Cc1ccccc1NC(=O)Nc1nc(CN)cs1	8.3	-2.1	7.8	7.4	9.6	-20.7
Cc1ccc(S(=O)(=O)N2CCCCC2)cc1NCC(=O)Nc1ccc(Br)cc1F	11.3	18.8	80.0*	-2.7	52.6*	-18.2
CC(C)(C)C1=CC(O)(c2ccccc2)C=C(C(C)(C)C)C1=O	20.2	78.1*	9.2	4.6	-8.8	20.1
O=S(=O)(c1ccccc1)N1CCN(Cc2cccc(Cl)c2)CC1	12.5	1.9	78.6*	7.1	20.6	0.6
CCOC(=O)N1CCN(CC(O)COc2ccc(C(C)C)c(C)c2)CC1 (centres undefined)	15.1	9.6	-15.8	8.1	19.5	-1.5
COc1ccc(-c2c(C#Cc3ccsc3)c3cc(-c4ccc5[nH]ccc5c4)ccc3n2C)cc1	4.2	12.4	-32.2	13.3	-11.3	-0.3
Cn1c(=NC(=O)CCl)sc2ccccc21	-80.6	34.8	40.6	-85.6*	6.5	94.5*
SMILES	HIF-2a block	Peg3 prom inh	TWEAK-Fn14 inh	KKLEB tox	TROY signal inh	CF NFkB inh
Cc1c(CCC(=O)N[C@@H](C)C(=O)O)c(=O)oc2cc3oc4c(c3cc12)CCCC4	75.7*	-74.1	37.8	-2.4	-10.6	-0.7
CCc1ccc(/C=C2\SC(=S)N(CCC(=O)Nc3cc(C)on3)C2=O)cc1	82.1*	-1.1	69.9*	0.4	52.9*	-5.4
COc1ccc(-n2c(C)cc(C(=O)COC(=O)c3cc(NC(=O)c4cccs4)c(OC)c(OC)c3)c2C)cc1	1.4	2.2	1.4	17.0	-13.0	-21.8
N#C/C(=C/c1ccc(Sc2nc3ccccc3[nH]2)o1)c1ccccc1F	-27.7	-44.8	20.9	6.3	43.5	-4.9
O=C(O)c1ccc(-c2sc(Nc3ccccc3)n[n+]2-c2ccc(F)cc2)cc1	7.9	6.8	17.7	-20.6	-8.9	11.5
CC(C)(C)N=C1NN=C(c2ccc(Cl)cc2)CS1	-189.7	-263.2	65.3*	0.1	62.1*	4.8
CCn1c(SCC(=O)Nc2cccc(NC(C)=O)c2)nc2c([nH]c3ccccc32)c1=O	17.0	29.5	17.2	-51.5*	-25.5	61.3*
O=C(Nc1ccc(-c2nc3ccc(NC(=O)c4cccs4)cc3[nH]2)cc1)c1cccs1	15.1	65.6*	-127.5	-7.9	-1.0	7.1
O=c1c2cc(NC(=S)NCCN3CCCCCC3)ccc2nc2n1CCCCC2	3.7	11.6	8.4	1.2	-13.1	17.2
CC(C)CC(=O)NC(=S)Nc1ccc(CN2CCOCC2)cc1	-1.8	-3.4	-3.2	-2.8	2.2	-4.4
Cc1cc(-n2c(SCC(=O)NCCC3=CCCCC3)nc3n[nH]c(C)c3c2=N)ccc1Cl	17.2	44.5	-27.9	-8.1	2.4	21.8
O=C(Nc1cccc(-c2csc(Nc3ccccc3)n2)c1)c1cc([N+](=O)[O-])cc(C(F)(F)F)c1	-160.1	-98.0	9.6	0.3	10.3	-36.6
COc1ccc(-c2nnc(SCC(=O)/C(C#N)=C(\C)N)o2)cc1	-96.8	-139.5	65.4*	-12.4	31.0	2.4
Oc1cccc(C(O)CNCc2ccc(-c3ccccc3)cc2)c1 (centres undefined)	-7.5	41.2	-3.7	-8.7	14.8	9.5
O=C(CCC(=O)Nc1nnc(C2CCCCC2)s1)Nc1ccccc1	-4.6	-14.0	-25.1	1.3	-25.1	-11.8
c1ccc(-c2ccc(-c3cn4c(n3)CCC4)cc2)cc1	-157.6	-108.7	55.1*	-22.8	29.7	-17.0
O=C(Nc1nc2ccccc2s1)c1ccc2sc([C@H]3C[C@H](O)[C@@H](CO)O3)nc2c1	-277.2	-100.6	64.1*	-8.1	44.9	-5.9
O=C1c2ccccc2OC2(C=Cc3ccccc3O2)N1Cc1ccccc1 (centres undefined)	7.3	20.1	76.0*	-7.1	.	21.3
Cn1ncc(=S)[nH]c1=S	4.5	4.9	-3.1	5.9	2.5	-1.8

High-throughput results as filed in PubChem.
